# Test results: PubChem BioAssay (Tox21)
# Where “and” joins values, the source holds several entries; their conditions need not be identical. Equal entries are not always repeated. Results filed as inconclusive are left out. Entries that show only a call come without a potency. Some compounds were tested as several samples or in several runs, with calls that do not always agree. Calls of active or inactive are those of the source. Unless noted, calls follow the shape of the dose curve; as a rule, active = well fitted curve in the direction sought with a large enough effect in the repeat runs; inconclusive = weak or mixed curves; inactive = no such curve, though single readings can be large; an effect the other way counts as inactive or inconclusive.
# Tests used:
# [1] = qHTS assay to identify small molecule antagonists of the glucocorticoid receptor (GR) signaling pathway - cell viability counter screen (AID 720693); also: nearly all actives have a fitted effect of over 55% in size
# [2] = qHTS assay for identifying genotoxic compounds that show differential cytotoxicity against isogenic chicken DT40 cell lines with known DNA damage response pathways - wild type cell line (AID 743012); also: nearly all actives have a fitted effect of over 60% in size; also: potency is read from the fitted curve at half-maximal effect
# Procedure, shortened: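 Luminescent ATP viability signal (CellTiter-Glo, 30 min RT) recorded after wild type DT40 cells were incubated with compounds for 40 h at 37 C/5% CO2.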
# [3] = qHTS assay for identifying genotoxic compounds that show differential cytotoxicity against isogenic chicken DT40 cell lines with known DNA damage response pathways - Rev3 mutant cell line (AID 743014); also: nearly all actives have a fitted effect of over 55% in size; also: potency is read from the fitted curve at half-maximal effect
# [4] = qHTS assay for identifying genotoxic compounds that show differential cytotoxicity against isogenic chicken DT40 cell lines with known DNA damage response pathways - Rad54/Ku70 mutant cell line (AID 743015); also: nearly all actives have a fitted effect of over 60% in size; also: potency is read from the fitted curve at half-maximal effect
# [5] = qHTS assay to identify small molecule antagonists of the androgen receptor (AR) signaling pathway - cell viability counter screen (AID 743033; also: nearly all actives have a fitted effect of over 45% in size; also: potency is read from the fitted curve at half-maximal effect)
# [6] = qHTS assay to identify small molecule antagonists of the androgen receptor (AR) signaling pathway using the MDA cell line - cell viability counter screen (AID 743041; also: nearly all actives have a fitted effect of over 45% in size)
# Procedure, shortened: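 qHTS viability read-out; MDA-kb2 AR-luc; R1881-stimulated; 16 h exposure at 37C, 0% CO2; CellTiter-Fluor, 30 min; fluorescence intensity.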
# [7] = molecular target: Androgen receptor (Homo sapiens) (UniProt P10275); assay: qHTS assay to identify small molecule antagonists of the androgen receptor (AR) signaling pathway (AID 743035; active = well fitted inhibition curve with a large enough effect in the signal ratio in the repeat runs, not every such curve was filed as active; the % refers to the signal ratio; also: potency is read from the fitted curve at half-maximal effect)
# Sequence of Androgen receptor (Homo sapiens) (P10275 whole entry, looked up): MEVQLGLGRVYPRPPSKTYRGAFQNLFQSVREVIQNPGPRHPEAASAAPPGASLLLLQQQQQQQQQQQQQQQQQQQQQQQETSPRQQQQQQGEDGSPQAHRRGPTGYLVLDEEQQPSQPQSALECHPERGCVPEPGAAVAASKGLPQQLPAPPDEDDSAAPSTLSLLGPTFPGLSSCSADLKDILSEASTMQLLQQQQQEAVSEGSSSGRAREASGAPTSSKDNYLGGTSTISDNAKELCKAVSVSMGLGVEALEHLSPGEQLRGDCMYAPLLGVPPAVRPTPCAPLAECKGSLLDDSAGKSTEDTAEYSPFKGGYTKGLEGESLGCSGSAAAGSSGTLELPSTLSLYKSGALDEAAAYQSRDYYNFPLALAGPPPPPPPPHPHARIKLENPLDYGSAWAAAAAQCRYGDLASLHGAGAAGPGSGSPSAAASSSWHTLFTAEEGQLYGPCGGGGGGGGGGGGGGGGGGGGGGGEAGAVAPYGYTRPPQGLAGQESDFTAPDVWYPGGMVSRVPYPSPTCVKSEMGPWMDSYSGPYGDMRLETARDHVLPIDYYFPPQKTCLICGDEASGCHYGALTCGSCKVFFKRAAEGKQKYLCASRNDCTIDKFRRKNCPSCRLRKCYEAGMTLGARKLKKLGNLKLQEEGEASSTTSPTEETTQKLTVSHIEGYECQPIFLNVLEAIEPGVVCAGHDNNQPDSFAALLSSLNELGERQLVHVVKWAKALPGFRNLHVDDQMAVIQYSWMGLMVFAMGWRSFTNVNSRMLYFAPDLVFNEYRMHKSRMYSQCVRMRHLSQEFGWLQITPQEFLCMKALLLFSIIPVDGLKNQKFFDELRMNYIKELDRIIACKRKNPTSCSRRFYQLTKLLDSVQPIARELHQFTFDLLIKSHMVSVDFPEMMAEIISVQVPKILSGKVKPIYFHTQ
# Procedure, shortened: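 Quantitative HTS of the Tox21 10K library used HEK293 AR-UAS-bla cells stimulated with R1881 alongside compound for 16 h at 37C, followed by beta-lactamase FRET detection (LiveBLAzer B/G, 2 h, RT).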
# [8] = molecular target: Androgen receptor (Homo sapiens) (UniProt P10275); assay: qHTS assay to identify small molecule agonists of the androgen receptor (AR) signaling pathway (AID 743036; active = well fitted activation curve with a large enough effect in the signal ratio in the repeat runs, with a control signal flat, not every such curve was filed as active; the % refers to the signal ratio)
# Procedure, shortened: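 Cell-based FRET reporter assay: HEK293 line with a UAS-beta-lactamase construct, compounds added in DMSO, 16 h exposure at 37C, then 2 h substrate step at room temperature and fluorescence intensity read.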
# [9] = molecular target: Androgen receptor (Homo sapiens) (UniProt P10275); assay: qHTS assay to identify small molecule agonists of the androgen receptor (AR) signaling pathway using the MDA cell line (AID 743040; also: nearly all actives have a fitted effect of over 20% in size)
# Procedure, shortened: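 Agonist activity is measured as luciferase luminescence in human MDA-kb2 cells whose MMTV reporter responds to both AR and GR. Compounds in DMSO incubate 16 h at 37C, 0% CO2, and ONE-Glo is read after 30 min.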
# [10] = molecular target: Androgen receptor (Homo sapiens) (UniProt P10275); assay: qHTS assay to identify small molecule antagonists of the androgen receptor (AR) signaling pathway using the MDA cell line (AID 743042; also: nearly all actives have a fitted effect of over 55% in size; also: potency is read from the fitted curve at half-maximal effect)
# Procedure, shortened: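 MDA-kb2 cells (human breast carcinoma, stably carrying an MMTV-luciferase reporter responsive to AR and GR) were plated at 3,000 cells/well and preincubated 5 hr at 37C, then given compound plus R1881 agonist for 16 h. ONE-Glo luminescence was read.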
smiles,measurement,setting,value
COc1cccc(C=O)c1,Potency,[1],inactive
same,Potency,[2],inactive
same,Potency,[3],inactive
same,Potency,[4],inactive
same,Potency,[5],inactive
same,Potency,[6],inactive
Clc1ccc(C(Cl)(Cl)Cl)cn1,Potency,[1],inactive
same,Potency,[2],inactive
same,Potency,[3],61.1 µM (active)
same,Potency,[4],inactive
same,Potency,[5],inactive
same,Potency,[7],inactive
same,outcome,[8],inactive
same,outcome,[9],inactive
same,Potency,[6],inactive
same,Potency,[10],inactive
COc1ccc(C=O)cc1O,Potency,[1],inactive
same,Potency,[2],inactive
same,Potency,[3],inactive
same,Potency,[4],inactive
same,Potency,[5],inactive
same,outcome,[9],inactive
same,Potency,[6],inactive
same,Potency,[10],inactive
Clc1cc2c(cc1Cl)Oc1cc(Cl)c(Cl)cc1O2,"viability change, negative = cytotoxic",[1],-0.875% [at 0.284 µM] (inactive)
same,"activity change, negative = cytotoxicity",[2],0.129% [at 0.343 µM] (inactive)
same,"activity, negative = cytotoxicity",[3],4.17% [at 0.343 µM] (inactive)
same,"activity change, negative = cytotoxicity",[4],7.26% [at 0.345 µM] (inactive)
same,"activity change, negative = cytotoxicity",[5],-3.41% [at 0.284 µM] (inactive)
same,"activity change, negative = inhibition",[7],-2.78% [at 0.284 µM] (inactive)
same,activation,[8],-3.9% [at 0.28 µM] (inactive)
same,activity change,[9],5.01% [at 0.341 µM] (inactive)
same,"viability change, negative = cytotoxic",[6],-3.89% [at 0.341 µM] (inactive)
same,"activity change, negative = inhibition",[10],-2.57% [at 0.341 µM] (inactive)
C[N+]1(C)CCCCC1,Potency,[1],inactive
same,Potency,[2],inactive
same,Potency,[3],inactive
same,Potency,[4],inactive
same,Potency,[5],inactive
same,Potency,[7],inactive
same,outcome,[8],inactive
same,outcome,[9],inactive
same,Potency,[6],inactive
same,Potency,[10],inactive
CCC(C)(C#N)N=NC(C)(C#N)CC (stereo unspecified),Potency,[1],inactive
same,Potency,[2],inactive
same,Potency,[3],inactive
same,Potency,[4],inactive
same,Potency,[5],inactive
same,Potency,[7],inactive
same,outcome,[8],inactive
same,outcome,[9],inactive
same,Potency,[6],inactive
same,Potency,[10],inactive
COc1cc(CC(C)N)cc(OC)c1OC (stereo unspecified),Potency,[1],inactive
same,Potency,[2],inactive
same,Potency,[3],inactive
same,Potency,[4],inactive
same,Potency,[5],inactive
COC(=O)c1ccc(CBr)cc1,Potency,[1],inactive
same,Potency,[2],inactive
same,Potency,[3],inactive
same,Potency,[4],inactive
same,Potency,[5],inactive
same,Potency,[7],inactive
same,outcome,[8],inactive
same,outcome,[9],inactive
same,Potency,[6],inactive
same,Potency,[10],inactive
CCN(CC)CCOC(=O)C(O)(c1ccccc1)c1ccccc1,Potency,[1],inactive
same,Potency,[2],inactive
same,Potency,[3],inactive
same,Potency,[4],inactive
same,Potency,[5],inactive
C[C@H](CN1CCOCC1)C(C(=O)N1CCCC1)(c1ccccc1)c1ccccc1,Potency,[1],inactive
same,Potency,[2],33.2 µM (active)
same,Potency,[3],37.3 µM (active)
same,Potency,[4],59.1 µM (active)
same,Potency,[5],inactive
same,outcome,[8],inactive
same,outcome,[9],inactive
same,Potency,[6],inactive
same,Potency,[10],inactive
CNC(=O)NC(O)C(Cl)(Cl)Cl (stereo unspecified),Potency,[1],inactive
same,Potency,[2],inactive
same,Potency,[3],inactive
same,Potency,[4],inactive
same,Potency,[5],inactive
same,Potency,[7],inactive
same,outcome,[8],inactive
same,outcome,[9],inactive
same,Potency,[6],inactive
same,Potency,[10],inactive
N[C@@H]1C[C@H]1c1ccccc1,Potency,[1],inactive
same,Potency,[2],inactive
same,Potency,[3],inactive
same,Potency,[4],inactive
same,Potency,[5],inactive
same,Potency,[7],inactive
same,outcome,[8],inactive
same,outcome,[9],inactive
same,Potency,[6],inactive
same,Potency,[10],inactive
ClCOCCl,Potency,[1],inactive
same,Potency,[2],inactive
same,Potency,[3],inactive
same,Potency,[4],inactive
same,Potency,[5],inactive
same,Potency,[6],inactive
C[C@H]1CCCC(=O)CCC/C=C/c2cc(O)cc(O)c2C(=O)O1,Potency,[1],inactive
same,Potency,[2],20.9 µM (active) and 20 µM (active)
same,Potency,[3],16.6 µM (active) and 22.4 µM (active)
same,Potency,[4],16.6 µM (active) and 17.8 µM (active)
same,Potency,[5],42.1 µM (active)
same,Potency,[7],20.2 µM (active)
same,outcome,[8],inactive
same,outcome,[9],inactive
same,Potency,[6],inactive
same,Potency,[10],52.5 µM (active)
CCOP(=S)(OCC)SCCl,Potency,[1],inactive
same,Potency,[2],inactive
same,Potency,[3],inactive
same,Potency,[4],inactive
same,Potency,[5],inactive
same,Potency,[7],inactive
same,outcome,[8],inactive
same,outcome,[9],inactive
same,Potency,[6],inactive
same,Potency,[10],inactive
CN(C)C(=O)Oc1cc(OC(=O)N(C)C)cc(C(O)CNC(C)(C)C)c1 (stereo unspecified),Potency,[1],inactive
same,Potency,[2],inactive
same,Potency,[3],inactive
same,Potency,[4],inactive
same,Potency,[5],inactive
same,Potency,[7],inactive
same,outcome,[8],inactive
same,outcome,[9],inactive
same,Potency,[6],inactive
same,Potency,[10],inactive
CC(C)C(C)(N)C#N (stereo unspecified),Potency,[1],inactive
same,Potency,[2],inactive
same,Potency,[3],inactive
same,Potency,[4],inactive
same,Potency,[5],inactive
CCOC(=O)COc1ccc(Cl)cc1Cl,Potency,[1],inactive
same,Potency,[2],inactive
same,Potency,[3],inactive
same,Potency,[4],inactive
same,Potency,[5],inactive
CCC1(c2ccccc2)C(=O)N(COC)C(=O)N(COC)C1=O,Potency,[1],inactive
same,Potency,[2],inactive
same,Potency,[3],inactive
same,Potency,[4],inactive
same,Potency,[5],inactive
same,Potency,[7],inactive
same,outcome,[8],inactive
same,outcome,[9],inactive
same,Potency,[6],inactive
same,Potency,[10],inactive
CCOC(=O)C(SP(=S)(OC)OC)c1ccccc1 (stereo unspecified),Potency,[1],inactive
same,Potency,[2],inactive
same,Potency,[3],inactive
same,Potency,[4],inactive
same,Potency,[5],inactive
same,Potency,[6],inactive
CCc1cc(OC)c(C[C@H](C)N)cc1OC,Potency,[1],inactive
same,Potency,[2],63.7 µM (active)
same,Potency,[3],71.5 µM (active)
same,Potency,[4],63.7 µM (active)
same,Potency,[5],inactive
CCC1(CC)C(=O)C=CNC1=O,Potency,[1],inactive
same,Potency,[2],inactive
same,Potency,[3],inactive
same,Potency,[4],inactive
same,Potency,[5],inactive
CC(=O)OCC1=C(C(=O)O)N2C(=O)[C@@H](N)[C@H]2SC1,Potency,[1],inactive
same,Potency,[2],inactive
same,Potency,[3],inactive
same,Potency,[4],inactive
same,Potency,[5],inactive
same,Potency,[6],inactive
O=C/C=C/c1ccco1,Potency,[1],inactive
same,Potency,[2],inactive
same,Potency,[3],inactive
same,Potency,[4],inactive
same,Potency,[5],inactive
same,Potency,[7],inactive
same,outcome,[8],inactive
same,outcome,[9],inactive
same,Potency,[6],inactive
same,Potency,[10],inactive
CCOC(=O)CC(SP(=S)(OC)OC)C(=O)OCC (stereo unspecified),Potency,[1],inactive
same,Potency,[2],inactive
same,Potency,[3],inactive and 64.8 µM (active)
same,Potency,[4],inactive and 58.8 µM (active)
same,Potency,[5],inactive
same,Potency,[7],inactive
same,outcome,[8],inactive
same,outcome,[9],inactive
same,Potency,[6],inactive
same,Potency,[10],inactive
